# Measured potencies and affinities stand elsewhere.
# System: Candida albicans
# Settings: 32 ug/mL
row,Compound,Inhibition
1,Cc1ccccc1Nc1ccccc1-c1ccc([N+](=O)[O-])cc1,-0.09%
2,O=[N+]([O-])c1ccc(-c2ccccc2N(Cc2ccccc2)c2ccccc2)cc1,8.51%
3,O=[N+]([O-])c1ccc(-c2c(Nc3ccccc3)ccc3ccccc23)cc1,1.64%
4,CN(c1ccccc1)c1ccccc1-c1ccc([N+](=O)[O-])cc1,4.63%
5,O=[N+]([O-])c1ccc2c3ccccc3n(-c3ccccc3)c2c1,8.19%
6,COc1cccc(Nc2ccccc2)c1-c1c(Cl)cc(Br)cc1Cl,23.8%
7,COc1ccc(Nc2ccccc2-c2ccc([N+](=O)[O-])cc2)cc1,5.77%
8,O=[N+]([O-])c1ccc(-c2c(Nc3ccccc3)cccc2-c2ccccc2)cc1,7.71%
9,CC[C@@H](Nc1ccccc1-c1c(Cl)cc(Br)cc1Cl)c1ccccc1,9.45%
10,COc1cc([N+](=O)[O-])ccc1-c1c(Nc2ccccc2)cccc1OC,5.26%
11,O=[N+]([O-])c1ccc(-c2ccccc2Nc2ccccc2)cc1,9.3%
12,Cc1cc(C)c(Nc2ccccc2-c2ccc([N+](=O)[O-])cc2)c(C)c1,7.08%
13,N#Cc1ccc(-c2ccccc2Nc2ccccc2)cc1,10.8%
14,COc1cc([N+](=O)[O-])ccc1-c1ccccc1Nc1ccccc1,5.71%
15,c1ccc(Nc2ccccc2-c2ncccn2)cc1,12.1%
16,O=[N+]([O-])c1cc(Cl)c(-c2ccccc2Nc2ccccc2)c(Cl)c1,6.95%
17,COc1cccc(N(C)c2cccc(OC)c2-c2ccc([N+](=O)[O-])cc2C)c1,3.58%
18,COc1cccc(Nc2ccccc2)c1-c1ccc([N+](=O)[O-])cc1,7.07%
19,Clc1cc(Br)cc(Cl)c1-c1ccccc1Nc1ccccc1,5.55%
20,O=[N+]([O-])c1ccc(-c2ccccc2Nc2ccccc2)cc1F,8.22%
21,Cc1cccc(C)c1Nc1ccccc1-c1ccccc1[N+](=O)[O-],6.73%
22,CC(=O)c1ccc(-c2ccccc2Nc2ccccc2)cc1,1.55%
23,O=[N+]([O-])c1ccc(-c2ccccc2Nc2ccccc2)c(Cl)c1,10.1%
24,O=[N+]([O-])c1ccc(-c2ccccc2Nc2ccccc2Br)cc1,4.47%
25,Cc1cc([N+](=O)[O-])ccc1-c1ccccc1N(C)c1ccccc1,5.96%
26,O=[N+]([O-])c1ccc(-c2cccc3c2[nH]c2ccccc23)cc1,4.69%
27,O=[N+]([O-])c1ccc(-c2ccccc2Nc2ccccc2)cc1C(F)(F)F,12.5%

# From ChEMBL document CHEMBL4513137, “CO-ADD screening of University of Manchester (UK) compounds”
